# Laboratory results: PubChem BioAssay (EPA / NIEHS)
# The source made the active and inactive calls. The calls were made as follows: active = hit-call score of the fitted dose curve at least 0.9, where 1 is the maximum; inactive = score below 0.9.
# Molecular target: Paired box protein Pax-6 (Homo sapiens) (UniProt P26367)
# Experiment: ATG_Pax6_CIS: Attagene CIS-FACTORIAL HepG2 Assay for human Paired Box 6 (PAX6) (AID 2282956)
# Details: HepG2 CIS-FACTORIAL PAX6 reporter transcription, RNA readout; actives raise or lower the signal
# Experimental: ATG_CIS is a cell-based, multiplexed-readout assay that uses HepG2, a human liver cell line, with measurements taken at 24 hours after chemical dosing in a 24-well plate.ATG_Pax6_CIS is one of 52 assay component(s) measured or calculated from the ATG_CIS assay. It is designed to make measurements of mRNA induction, a form of inducible reporter, as detected with fluorescence intensity signals by Reverse transcription polymerase chain reaction (RT-PCR) and Capillary electrophoresis technology.Data from the assay component ATG_Pax6_CIS was analyzed into 1 assay endpoint. This assay endpoint, ATG_Pax6_CIS, was analyzed with bidirectional fitting relative to DMSO as the negative control and baseline of activity. Using a type of inducible reporter, measures of mRNA for gain or loss-of-signal activity can be used to understand the reporter gene at the transcription factor-level as they relate to the gene PAX6. Furthermore, this assay endpoint can be referred to as a primary readout, because this assay has produced multiple assay endpoints where this one serves a reporter gene function. To generalize the intended target to other relatable targets, this assay endpoint is annotated to the dna binding intended target family, where the subfamily is paired box protein.
# Human liver HepG2 cells are transiently transfected with multiple reporter transcription units (MRTUs) in 6-well plates using FuGene 6 reagent (Roche; 3 ml FuGene/1 mg DNA). The MRTU constructs are regulated by a cis-regulating element (promoter). […] A major difference between the CIS and TRANS system is that in CIS activities of endogenous TFs are measured, whereas the TRANS assay evaluates changes in activities of exogenous, chimeric NR-Gal4 proteins. […] At the end of 24 hour incubation, total RNA was isolated using TriZol reagent (Invitrogen). The isolated RNA is then reverse-transcribed using oligo(dT) primer and Mo-MLV reverse transcriptase (Invitrogen) with DNAse I (Ambion) treatment for 30 min. The one-tenth of the produced cDNA was amplified by PCR using Taq DNA polymerase (Invitrogen) and two reporter sequence-specific primers. The PCR products were fluorescently labeled by primer extension with 6-arboxyfluorescein (6-FAM) 5'-labeled reporter sequence-specific primer (2 min at 95 C, 20 s at 68 C and 10 min at 72 C) and these products were digested with 5U of HpaI (New England Biolabs) for 2h at 37 C. The fragments were purified using Qiaquick PCR columns (Qiagen), analyzed on an ABI 3130xL genetic analyzer (Applied Biosystems) with peak positions identified by using a set of X-rhodamine (ROX)-labeled MapMarker1000 molecular weight standards (BioVentures). The raw capillary electrophoresis data was processed using Attagraph software (Attagene).
# Paired box protein Pax-6 (Homo sapiens), sequence (P26367 whole entry, looked up): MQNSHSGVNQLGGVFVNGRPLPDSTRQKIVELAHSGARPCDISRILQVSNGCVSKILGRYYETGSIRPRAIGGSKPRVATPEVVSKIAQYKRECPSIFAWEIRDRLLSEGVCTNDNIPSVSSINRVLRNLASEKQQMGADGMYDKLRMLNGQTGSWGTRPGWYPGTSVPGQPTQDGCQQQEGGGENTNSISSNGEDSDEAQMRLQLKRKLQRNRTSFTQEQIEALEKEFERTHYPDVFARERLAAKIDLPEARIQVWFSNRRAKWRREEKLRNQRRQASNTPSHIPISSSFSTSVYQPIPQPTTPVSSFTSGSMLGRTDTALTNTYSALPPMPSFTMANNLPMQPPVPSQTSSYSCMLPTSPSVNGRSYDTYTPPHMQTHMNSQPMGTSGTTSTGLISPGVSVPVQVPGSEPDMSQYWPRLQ
SMILES,outcome,AC50
OCC(O)CC(F)(F)C(F)(F)C(F)(F)C(F)(F)C(F)(F)C(F)(F)C(F)(F)C(F)(F)F (stereo not given),inactive,
CCC(=O)OC(C)c1ccccc1 (stereo not given),inactive,
CCN(CC)c1ccc(C=O)c(O)c1,inactive,
O=C(O)CCC(F)(F)C(F)(F)C(F)(F)F,inactive,
O=C(Cl)C(F)(F)C(F)(F)C(F)(F)C(F)(F)C(F)(F)C(F)(F)C(F)(F)F,inactive,
CC(C)(C)c1cc(Cc2cc(C(C)(C)C)c(O)c(C(C)(C)C)c2)cc(C(C)(C)C)c1O,inactive,
C[C@]12CC[C@H]3C(=CCc4cc(O)ccc43)[C@@H]1CCC2=O,inactive,
c1ccc(C[P+](c2ccccc2)(c2ccccc2)c2ccccc2)cc1,inactive,
O=C(O)C(F)(F)C(F)(F)C(F)(F)OC(F)(C(F)(F)F)C(F)(F)F,inactive,
CC1=CC2C3C=CC(C3)C2C1C (stereo not given),inactive,
C=C(C)C(=O)OCC(F)(F)C(F)(F)C(F)(F)C(F)F,inactive,
N#CCCOCCC#N,inactive,
OCC(F)(F)C(F)(F)C(F)(F)C(F)(F)C(F)(F)C(F)(F)C(F)(F)C(F)(F)CO,inactive,
C=CC(=O)OCCC(F)(F)C(F)(F)C(F)(F)C(F)(F)F,inactive,
CCN=c1cc2oc3cc(NCC)c(C)cc3c(-c3ccccc3C(=O)OCC)c-2cc1C,,8.69 µM (active)
CCOC(=O)CCC(C)=O,inactive,
C=CC(=O)OCC(F)(F)C(F)(F)C(F)(F)COC(=O)C=C,,50 µM (active)
C[Si](Cl)(Cl)CCC(F)(F)C(F)(F)C(F)(F)C(F)(F)C(F)(F)C(F)(F)F,inactive,
OCC(F)(F)C(F)(F)C(F)(F)CO,inactive,
Brc1nc2ccccc2s1,inactive,

SMILES,outcome,AC50
OC(O)C(F)(F)C(F)(F)F,inactive,
CCCCCCCCCCCCC[N+](C)(C)Cc1ccccc1,inactive,
CC(C)Nc1ccc(NC(C)C)c2c1C(=O)c1ccccc1C2=O,inactive,
NC(=O)C(F)(F)C(F)(F)C(F)(F)C(F)(F)C(N)=O,inactive,
CC(O)C#CC(C)O (stereo not given),,81.3 µM (active)
CCOCOCC,inactive,
COCCC(=O)OC,inactive,
CCOCN(C(=O)CS(=O)(=O)O)c1c(C)cccc1CC,inactive,
OCC(O)CC(F)(F)C(F)(F)C(F)(F)C(F)(F)F (stereo not given),inactive,
CC(=O)C=O,inactive,
CCCCC(CC)COC(=O)c1ccc(N(C)C)cc1 (stereo not given),inactive,
CCN(CC)c1ccc(N=Nc2ccccc2)cc1,inactive,
O=C(O)CCC(F)(F)C(F)(F)C(F)(F)C(F)(F)C(F)(F)C(F)(F)C(F)(F)F,inactive,
FC(F)(F)C(F)(F)C(F)(F)C(F)(F)C(F)(F)C(F)(F)CC[Si](Cl)(Cl)Cl,inactive,
CNS(=O)(=O)C(F)(F)C(F)(F)C(F)(F)C(F)(F)C(F)(F)C(F)(F)C(F)(F)C(F)(F)F,inactive,
CCN(CCO)S(=O)(=O)C(F)(F)C(F)(F)C(F)(F)C(F)(F)C(F)(F)C(F)(F)C(F)(F)C(F)(F)F,inactive,
CCCC(=O)OCC(COC(=O)CCC)OC(=O)CCC,inactive,
FC(F)(F)C(F)(F)C(F)(F)CC1CO1 (stereo not given),inactive,
CN(C)C(C)(C)CO,inactive,
CCC/C=C/CO,inactive,
